Reference: PubChem BioAssay (EPA / NIEHS)
Several values for one entry are separate records, joined by “and”; a condition that tells them apart may be missing. Equal values may be shown once. Records with an inconclusive call do not appear. Activity calls are given as the source filed them. How the source made its calls, unless noted: active means hit-call score of the fitted dose curve at least 0.9, where 1 is the maximum; inactive means score below 0.9.

Assays:
[1] = read-out: Secreted IgG (sIgG), gene 3500; assay: BSK_BT_sIgG: BioMAP Diversity Plus: BT Assay for Secreted IgG (sIgG) Biomarker Activity (AID 2284226); details: primary human B cells with PBMC
Outline: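 Secreted IgG from a human primary B cell–PBMC co-culture was measured by ELISA 24 hours after dosing, with DMSO defining baseline activity.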

[2] = read-out: Interleukin 6 (IL6), IL6 (gene 3569); assay: BSK_BT_xIL6: BioMAP Diversity Plus: BT Assay for Interleukin 6 (IL6) Biomarker Activity (AID 2284228); details: primary human B cells with PBMC
Outline: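 Human B cell plus PBMC co-culture exposed to test chemical for 24 h; secreted IL-6 quantified by Luminex xMAP bead assay. Activity fitted in the positive direction against DMSO as negative control and baseline.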

[3] = read-out: Vascular cell adhesion molecule 1 (VCAM1), VCAM1 (gene 7412); assay: BSK_MyoF_VCAM1: BioMAP Diversity Plus: MyoF Assay for Vascular cell adhesion molecule 1 (VCAM1) Biomarker Activity (AID 2284231); details: primary human lung fibroblasts
Outline: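 Primary human lung fibroblasts were dosed with test chemical for 24 h, then cell-surface VCAM-1 was measured by ELISA. Activity was fitted in the positive direction against DMSO as negative control and baseline.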

[4] = read-out: Actin alpha 1 (ACTA1), ACTA1 (gene 58); assay: BSK_MyoF_ACTA1: BioMAP Diversity Plus: MyoF Assay for Actin alpha 1 (ACTA1) Biomarker Activity (AID 2284244); details: primary human lung fibroblasts
Outline: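 Measured by ELISA: alpha-smooth muscle actin in human primary lung fibroblasts 24 h after dosing, with DMSO as baseline and upward signal change as the fitted direction.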

[5] = read-out: Basic fibroblast growth factor (bFGF), FGF2 (gene 2247); assay: BSK_MyoF_bFGF: BioMAP Diversity Plus: MyoF Assay for Basic fibroblast growth factor (bFGF) Biomarker Activity (AID 2284246); details: primary human lung fibroblasts
Outline: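 In this multiplexed cell system, lung fibroblasts (human primary) receive test chemical for 24 h before ELISA detection of bFGF; DMSO defines baseline and the analysis direction is positive.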

[6] = read-out: Interleukin-8 (IL8), CXCL8 (gene 3576); assay: BSK_MyoF_IL8: BioMAP Diversity Plus: MyoF Assay for Interleukin-8 (IL8) Biomarker Activity (AID 2284261); details: primary human lung fibroblasts
Outline: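 ELISA read-out of IL-8 from primary human lung fibroblasts, 24 h post-dose; positive-direction curve fitting relative to DMSO vehicle baseline.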

[7] = read-out: Decorin, DCN (gene 1634); assay: BSK_MyoF_Decorin: BioMAP Diversity Plus: MyoF Assay for Decorin Biomarker Activity (AID 2284265); details: primary human lung fibroblasts
Outline: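 Human lung fibroblasts in the MyoF system were exposed to compound for 24 h, after which decorin was quantified by ELISA. Activity was fitted in the positive direction relative to DMSO negative control.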

[8] = BSK_MyoF_SRB: Viability Assessment in the BioMAP Diversity Plus: MyoF Assay (AID 2284267); details: primary human lung fibroblasts;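 further: total protein by SRB absorbance in parallel cultures as cytotoxicity measure; cells assessed 24 h after compound addition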
Outline: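 Cytotoxicity in primary human lung fibroblasts is gauged by SRB total-protein staining 24 h after dosing, with DMSO as the negative control.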

[9] = biological target: human Retinoic Acid Receptor beta (RARb), RARB (gene 5915) (UniProt P10826); assay: ATG_RARb_TRANS: Attagene TRANS-FACTORIAL HepG2 Assay for human Retinoic Acid Receptor beta (AID 2283004; active means hit-call score of the fitted dose curve at least 0.9, where 1 is the maximum)
Outline: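 HepG2 cells transiently transfected with multiplexed GAL4-UAS reporter units expressing chimeric NR–Gal4 fusions; 24 h compound exposure. Reporter mRNA quantified by RT-PCR, 6-FAM labelling, HpaI digestion and capillary electrophoresis; gain-of-signal fitted against DMSO baseline.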

[10] = biological target: Retinoic acid receptor alpha (Homo sapiens) (UniProt P10276); assay: ATG_RARa_TRANS: Attagene TRANS-FACTORIAL HepG2 Assay for human Retinoic Acid Receptor alpha (RARa) (AID 2283005; active means hit-call score of the fitted dose curve at least 0.9, where 1 is the maximum)
Outline: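 HepG2 cells transiently transfected with multiple reporter units expressing chimeric RARα-GAL4 fusion, with GAL4-UAS-driven reporters. After 24 h compound exposure, reporter mRNA induction quantified by RT-PCR and capillary electrophoresis with fluorescent labeling; gain-of-signal fitted relative to DMSO control.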

[11] = biological target: human Retinoic Acid Receptor gamma (RARg), RARG (gene 5916) (UniProt P13631); assay: ATG_RARg_TRANS: Attagene TRANS-FACTORIAL HepG2 Assay for human Retinoic Acid Receptor gamma (RARg) (AID 2283009; active means hit-call score of the fitted dose curve at least 0.9, where 1 is the maximum)
Outline: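 HepG2, RARg-GAL4 TRANS system, 24 h exposure; reporter mRNA by RT-PCR + CE fluorescence; increase over DMSO.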

[12] = biological target: Bile acid receptor (Homo sapiens) (UniProt Q96RI1); assay: OT_FXR_FXRSRC1_1440: Odyssey Thera (OT) 24-hour HEK293T Protein-Complementation Assay for Farnesoid X receptor/SRC-1 Co-activator (AID 2283384; active means hit-call score of the fitted dose curve at least 0.9, where 1 is the maximum)
Outline: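 Cell-based binding reporter: interaction of FXR with SRC-1 brings reporter fragments together, giving a fluorescence signal read 24 h after dosing of HEK293T cells.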

[13] = CEETOX_H295R_MTT_cell_viability: Viability Assessment in the CeeTox HT-H295R MTT Assay (AID 2283718)
Outline: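 H295R cells prestimulated 48 h with 10 uM forskolin, then exposed 48 h to test chemical (0.1% DMSO final). Viability by MTT (0.5 mg/ml, 4 h, 37 C), absorbance 570/650 nm; percent change versus DMSO, bidirectional fit.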

[14] = biological target: Glucocorticoid receptor (Homo sapiens) (UniProt P04150); assay: ATG_GR_TRANS: Attagene TRANS-FACTORIAL HepG2 Assay for human Glucocorticoid Receptor (GR) (AID 2282978; active means hit-call score of the fitted dose curve at least 0.9, where 1 is the maximum;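 further: activators score as hits since higher reporter transcript over DMSO is fitted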); details: HepG2 Attagene TRANS GR reporter, mRNA transcription
Outline: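 Fluorescent capillary-electrophoresis quantitation of reporter mRNA is the readout, taken 24 h after dosing human HepG2 cells carrying transiently transfected GAL4-UAS reporter units activated by chimeric NR-GAL4 fusions; activity scored as induction over DMSO.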

[15] = biological target: Androgen receptor (Homo sapiens) (UniProt P10275); assay: ATG_AR_TRANS: Attagene TRANS-FACTORIAL HepG2 Assay for human Androgen Receptor (AR) (AID 2282973; active means hit-call score of the fitted dose curve at least 0.9, where 1 is the maximum); details: HepG2 Attagene TRANS-FACTORIAL AR reporter transcription
Outline: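 HepG2 cells transiently transfected with multiplexed GAL4-UAS reporter units and chimeric NR-Gal4 fusion; 24 h compound exposure. Reporter mRNA measured by RT-PCR, 6-FAM labelling, HpaI digestion and capillary electrophoresis; gain-of-signal fitted relative to DMSO baseline.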

[16] = biological target: rat Thyrotropin Releasing Hormone Receptor (TRH), Trhr (gene 25570) (UniProt Q01717); assay: NVS_GPCR_rTRH: NovaScreen (NVS) G Protein-Coupled Receptor Assay for rat Thyrotropin Releasing Hormone Receptor (TRH) (AID 2283329; active means hit-call score of the fitted dose curve at least 0.9, where 1 is the maximum;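 further: hit means lower bound tracer signal versus DMSO baseline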)
Outline: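 Rat forebrain membrane prep, radioligand displacement, filter scintillation readout at 4 h. Single conc 25 uM, duplicate; actives retested as concentration series. DMSO = negative control/baseline.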

[17] = test system: Thyroperoxidase (TPO), gene 54314; assay: CCTE_Simmons_AUR_rTPO: CCTE's Amplex UltraRed Assay for Thyroperoxidase (TPO) Inhibition, Simmons Lab (AID 2283662; active means hit-call score of the fitted dose curve at least 0.9, where 1 is the maximum;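 further: potency for loss of signal meaning inhibition of peroxidase activity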)
Outline: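 Cell-free peroxidase activity assay using rat thyroid gland microsomes with excess H2O2 (300 uM) and 25 uM Amplex UltraRed. Compounds tested from 5 nM to 87.5 uM; fluorescence measured after 30 min at 37C, analysed relative to DMSO baseline.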

[18] = CCTE_Simmons_CellTiterGLO_HEK293T: Viability Assessment in CCTE's Assays for Thyroperoxidase (TPO) Inhibition, Simmons Lab (AID 2283665; active means hit-call score of the fitted dose curve at least 0.9, where 1 is the maximum)
Outline: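 Cytotoxicity counter-screen: human HEK293T cells in low-serum (1% FBS) medium receive test chemical, 5 nM to 87.5 uM final, for 24 h; ATP is quantified by luciferase luminescence.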

[19] = biological target: Luciferin 4-monooxygenase (Photinus pyralis) (UniProt P08659); assay: CCTE_Simmons_QuantiLum_inhib_2: CCTE's Firefly Luciferase Inhibition Assay, Simmons Lab (AID 2283767; active means hit-call score of the fitted dose curve at least 0.9, where 1 is the maximum)
Outline: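 Counter-screen for nonspecific enzyme inhibition: purified firefly luciferase incubated 30 min at 37C with chemicals up to 87.5 uM final, then luminescence measured after luciferin/dATP injection; activity fitted against DMSO baseline.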

[20] = biological target: human Peripheral-type Benzodiazepine Receptor (PBR), TSPO (gene 706) (UniProt P30536); assay: NVS_MP_hPBR: NovaScreen (NVS) Membrane Protein Assay for human Peripheral-type Benzodiazepine Receptor (PBR) (AID 2283331; active means hit-call score of the fitted dose curve at least 0.9, where 1 is the maximum;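 further: hits reduce radioligand binding relative to DMSO baseline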)
Outline: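 Human colonic cell membranes were incubated with test chemical for 1 hour; radioligand binding was measured by filter-based scintillation counting. Primary screen ran in duplicate at 25 uM, with actives followed in concentration series; loss of signal versus DMSO baseline.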

Measured: AC50

Androgen receptor (Homo sapiens), sequence (P10275 whole entry, looked up, the tested form may be a part): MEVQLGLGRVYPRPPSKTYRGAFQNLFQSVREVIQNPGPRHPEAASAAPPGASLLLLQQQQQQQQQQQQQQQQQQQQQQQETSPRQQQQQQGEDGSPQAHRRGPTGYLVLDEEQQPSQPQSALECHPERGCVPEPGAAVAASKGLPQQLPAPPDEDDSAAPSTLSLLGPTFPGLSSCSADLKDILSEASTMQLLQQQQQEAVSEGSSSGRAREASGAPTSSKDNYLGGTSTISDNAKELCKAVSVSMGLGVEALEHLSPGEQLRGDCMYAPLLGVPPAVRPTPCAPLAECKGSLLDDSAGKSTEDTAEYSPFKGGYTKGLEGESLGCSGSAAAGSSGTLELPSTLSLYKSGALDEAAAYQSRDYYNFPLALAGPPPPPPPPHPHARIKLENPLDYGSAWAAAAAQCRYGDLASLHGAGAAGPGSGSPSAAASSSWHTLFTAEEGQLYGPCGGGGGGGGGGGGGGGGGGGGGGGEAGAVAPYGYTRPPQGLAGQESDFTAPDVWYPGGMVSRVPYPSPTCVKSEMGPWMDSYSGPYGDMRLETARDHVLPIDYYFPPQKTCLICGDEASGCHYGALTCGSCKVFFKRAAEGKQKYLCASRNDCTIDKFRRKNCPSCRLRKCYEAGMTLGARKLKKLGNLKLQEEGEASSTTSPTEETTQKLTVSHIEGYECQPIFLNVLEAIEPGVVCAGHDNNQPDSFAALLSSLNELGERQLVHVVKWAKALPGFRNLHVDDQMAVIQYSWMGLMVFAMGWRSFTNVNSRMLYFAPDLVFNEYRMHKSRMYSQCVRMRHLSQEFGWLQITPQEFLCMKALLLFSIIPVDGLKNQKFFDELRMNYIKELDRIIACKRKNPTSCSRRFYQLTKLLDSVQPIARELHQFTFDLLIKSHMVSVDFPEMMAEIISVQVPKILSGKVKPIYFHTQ
human Peripheral-type Benzodiazepine Receptor (PBR), TSPO (gene 706), sequence (P30536 whole entry, looked up): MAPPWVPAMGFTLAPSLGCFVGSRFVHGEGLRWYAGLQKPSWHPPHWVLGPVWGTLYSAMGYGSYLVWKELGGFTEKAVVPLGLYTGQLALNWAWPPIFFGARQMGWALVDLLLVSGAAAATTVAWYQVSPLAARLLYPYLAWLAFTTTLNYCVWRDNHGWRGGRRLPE
human Retinoic Acid Receptor gamma (RARg), RARG (gene 5916), sequence (P13631 whole entry, looked up, the tested form may be a part): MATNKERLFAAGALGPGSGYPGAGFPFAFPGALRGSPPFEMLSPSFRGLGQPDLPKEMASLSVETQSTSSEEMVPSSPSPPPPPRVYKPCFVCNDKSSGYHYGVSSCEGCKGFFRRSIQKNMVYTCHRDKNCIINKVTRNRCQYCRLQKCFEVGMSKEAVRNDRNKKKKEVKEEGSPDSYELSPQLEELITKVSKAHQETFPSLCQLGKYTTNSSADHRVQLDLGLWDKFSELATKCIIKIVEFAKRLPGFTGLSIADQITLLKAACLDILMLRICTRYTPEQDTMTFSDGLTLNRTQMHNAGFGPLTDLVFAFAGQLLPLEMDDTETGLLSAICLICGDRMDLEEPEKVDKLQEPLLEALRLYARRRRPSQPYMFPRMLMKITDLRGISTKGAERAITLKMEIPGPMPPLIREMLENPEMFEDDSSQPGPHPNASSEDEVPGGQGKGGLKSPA
Bile acid receptor (Homo sapiens), sequence (Q96RI1 whole entry, looked up, the tested form may be a part): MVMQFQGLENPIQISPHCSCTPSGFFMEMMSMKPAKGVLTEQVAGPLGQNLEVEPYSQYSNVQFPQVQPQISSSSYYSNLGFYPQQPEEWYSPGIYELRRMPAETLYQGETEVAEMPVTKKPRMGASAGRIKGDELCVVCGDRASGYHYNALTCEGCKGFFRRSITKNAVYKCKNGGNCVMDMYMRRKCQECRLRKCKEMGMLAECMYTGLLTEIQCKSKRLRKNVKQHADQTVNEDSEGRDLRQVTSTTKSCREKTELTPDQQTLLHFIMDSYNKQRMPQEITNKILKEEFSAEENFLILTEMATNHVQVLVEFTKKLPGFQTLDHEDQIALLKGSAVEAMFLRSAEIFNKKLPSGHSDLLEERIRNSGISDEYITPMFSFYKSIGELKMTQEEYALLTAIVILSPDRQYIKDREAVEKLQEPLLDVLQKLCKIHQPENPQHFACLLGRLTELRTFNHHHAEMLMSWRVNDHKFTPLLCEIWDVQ
Retinoic acid receptor alpha (Homo sapiens), sequence (P10276 whole entry, looked up, the tested form may be a part): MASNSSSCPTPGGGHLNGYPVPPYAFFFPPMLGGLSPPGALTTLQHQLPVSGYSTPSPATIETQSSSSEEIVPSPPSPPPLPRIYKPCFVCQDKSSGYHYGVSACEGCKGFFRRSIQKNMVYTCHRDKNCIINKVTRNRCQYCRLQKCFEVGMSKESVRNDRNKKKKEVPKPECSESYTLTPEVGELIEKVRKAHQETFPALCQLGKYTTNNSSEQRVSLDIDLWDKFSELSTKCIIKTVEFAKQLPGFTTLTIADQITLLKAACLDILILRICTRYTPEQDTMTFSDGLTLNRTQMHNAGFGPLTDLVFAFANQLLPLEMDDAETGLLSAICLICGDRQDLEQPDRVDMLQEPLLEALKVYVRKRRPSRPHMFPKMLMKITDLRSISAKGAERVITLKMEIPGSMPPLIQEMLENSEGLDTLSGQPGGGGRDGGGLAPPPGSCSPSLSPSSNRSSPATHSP
rat Thyrotropin Releasing Hormone Receptor (TRH), Trhr (gene 25570), sequence (Q01717 whole entry, looked up): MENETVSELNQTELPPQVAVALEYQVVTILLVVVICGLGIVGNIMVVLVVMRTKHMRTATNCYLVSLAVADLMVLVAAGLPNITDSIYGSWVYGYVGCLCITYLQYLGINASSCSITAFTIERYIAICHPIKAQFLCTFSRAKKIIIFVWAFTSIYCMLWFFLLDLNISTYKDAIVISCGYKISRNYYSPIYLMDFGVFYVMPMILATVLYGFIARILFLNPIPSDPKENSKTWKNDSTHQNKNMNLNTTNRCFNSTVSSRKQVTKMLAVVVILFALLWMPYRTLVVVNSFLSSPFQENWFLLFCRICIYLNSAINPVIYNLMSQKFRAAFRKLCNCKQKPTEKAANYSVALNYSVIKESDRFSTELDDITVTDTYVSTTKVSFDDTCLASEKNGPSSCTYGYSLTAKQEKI
Glucocorticoid receptor (Homo sapiens), sequence (P04150 whole entry, looked up, the tested form may be a part): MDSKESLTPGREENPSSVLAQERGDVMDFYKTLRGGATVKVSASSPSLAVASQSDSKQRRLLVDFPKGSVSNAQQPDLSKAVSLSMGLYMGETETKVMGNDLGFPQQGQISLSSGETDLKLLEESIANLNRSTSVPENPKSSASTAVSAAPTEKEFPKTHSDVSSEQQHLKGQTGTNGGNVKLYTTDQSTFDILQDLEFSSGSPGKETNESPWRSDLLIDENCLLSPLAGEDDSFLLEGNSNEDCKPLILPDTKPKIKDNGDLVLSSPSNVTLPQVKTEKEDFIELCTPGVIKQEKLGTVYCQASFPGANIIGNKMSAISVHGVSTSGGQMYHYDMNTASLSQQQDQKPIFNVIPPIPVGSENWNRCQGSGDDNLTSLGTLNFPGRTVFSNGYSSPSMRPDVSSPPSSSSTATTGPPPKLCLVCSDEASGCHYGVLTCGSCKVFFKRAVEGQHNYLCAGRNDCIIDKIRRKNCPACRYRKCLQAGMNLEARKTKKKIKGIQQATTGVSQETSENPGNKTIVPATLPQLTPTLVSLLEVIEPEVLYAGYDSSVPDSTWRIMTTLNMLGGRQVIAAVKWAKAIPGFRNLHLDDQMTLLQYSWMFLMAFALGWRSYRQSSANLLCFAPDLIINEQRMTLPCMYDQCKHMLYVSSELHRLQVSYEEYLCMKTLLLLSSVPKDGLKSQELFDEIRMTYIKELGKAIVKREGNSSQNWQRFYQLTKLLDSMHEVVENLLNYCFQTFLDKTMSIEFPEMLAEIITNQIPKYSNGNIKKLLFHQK
human Retinoic Acid Receptor beta (RARb), RARB (gene 5915), sequence (P10826 whole entry, looked up, the tested form may be a part): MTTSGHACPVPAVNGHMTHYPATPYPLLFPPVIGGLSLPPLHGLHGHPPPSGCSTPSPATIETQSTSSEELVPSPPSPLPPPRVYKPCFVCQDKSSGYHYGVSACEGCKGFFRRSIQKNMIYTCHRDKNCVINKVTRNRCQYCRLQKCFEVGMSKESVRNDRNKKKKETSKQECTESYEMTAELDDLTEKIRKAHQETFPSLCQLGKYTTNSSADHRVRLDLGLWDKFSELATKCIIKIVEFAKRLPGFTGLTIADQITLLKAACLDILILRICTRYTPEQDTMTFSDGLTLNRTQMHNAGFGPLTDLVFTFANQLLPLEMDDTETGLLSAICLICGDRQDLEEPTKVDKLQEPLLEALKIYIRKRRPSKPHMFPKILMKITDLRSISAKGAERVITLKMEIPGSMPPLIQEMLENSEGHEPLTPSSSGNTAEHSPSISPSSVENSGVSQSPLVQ
Luciferin 4-monooxygenase (Photinus pyralis), sequence (P08659 whole entry, looked up): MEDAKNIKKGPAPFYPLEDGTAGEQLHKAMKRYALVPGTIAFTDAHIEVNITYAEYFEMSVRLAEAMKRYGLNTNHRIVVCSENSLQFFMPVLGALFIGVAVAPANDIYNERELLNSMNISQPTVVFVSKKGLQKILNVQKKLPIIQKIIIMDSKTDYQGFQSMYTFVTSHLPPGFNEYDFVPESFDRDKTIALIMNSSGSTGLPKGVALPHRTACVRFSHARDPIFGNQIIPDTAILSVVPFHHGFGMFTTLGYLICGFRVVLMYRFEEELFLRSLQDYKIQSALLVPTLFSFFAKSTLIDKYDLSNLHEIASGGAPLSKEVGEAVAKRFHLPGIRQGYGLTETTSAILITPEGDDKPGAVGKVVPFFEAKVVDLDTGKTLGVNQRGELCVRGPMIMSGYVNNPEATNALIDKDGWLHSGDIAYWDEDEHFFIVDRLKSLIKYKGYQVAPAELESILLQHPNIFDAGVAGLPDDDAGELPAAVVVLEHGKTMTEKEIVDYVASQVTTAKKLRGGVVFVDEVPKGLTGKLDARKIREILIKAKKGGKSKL

O=c1c2ccccc2c(=O)c2c1cc(Cl)c1[nH]c3c([nH]c12)c(Cl)cc1c(=O)c2ccccc2c(=O)c13
inactive: [1] | [2] | [3] | [4] | [5] | [6] | [7] | [8]

O=C(NC(=O)c1c(F)cccc1F)Nc1ccc(Oc2ccc(C(F)(F)F)cc2Cl)cc1F
active: [12] 40.8 µM
inactive: [9] | [10] | [11] | [13]

CC(C)C#N
inactive: [10] | [11]

CN1C(=O)CCS(=O)(=O)C1c1ccc(Cl)cc1 (configuration not stated)
inactive: [9] | [11]

O=C(CCN1CC1)OCC(CO)(COC(=O)CCN1CC1)COC(=O)CCN1CC1
inactive: [14]

Cc1ccc(C)c2ccccc12
inactive: [15] | [12]

CC(C)C(=O)Cl
inactive: [15]

Nc1cc(Cl)cc(Cl)c1
inactive: [16] | [12] | [18] | [19]
active: [17] 17.1 µM

CCCOC(=O)c1ccccc1C(=O)OCCC
inactive: [2] | [3] | [4] | [5] | [6] | [7] | [8]
active: [1] 20 µM

O=P1(NCCCl)OCCCN1CCCl (configuration not stated)
inactive: [10] | [1] | [2] | [3] | [4] | [5] | [6] | [7] | [8]

O=c1[nH]c(Cl)c(Cl)cc1Cl
inactive: [15] | [1] | [2] | [3] | [4] | [5] | [6] | [7] | [8]

COC(C)(C)CCC[C@H](C)C/C=C/C(C)=C/C(=O)OC(C)C
active: [20] 25 µM | [1] 13.4 µM | [2] 20 µM | [3] 27.1 µM | [4] 30.9 µM
inactive: [15] | [5] | [6] | [7] | [8]

COc1ncc(F)c2nc(S(=O)(=O)Nc3c(F)cccc3F)nn12
inactive: [14]

Cc1ccc(OP(=O)(Oc2ccc(C)cc2)Oc2ccc(C)cc2)cc1 (tested in a mixture with another compound)
active: [20] 1.12 µM and 1.76 µM | [1] 13.5 µM | [2] 13.2 µM | [4] 26.4 µM | [6] 10.2 µM
inactive: [16] | [13] | [3] | [5] | [7] | [8]

O=C(O)CCCc1ccc(N(CCCl)CCCl)cc1
active: [1] 3.48 µM and 5.7 µM | [2] 14.8 µM and 20 µM | [3] 24.4 µM and 30.1 µM
inactive: [4] | [5] | [6] | [7] | [8]
